Molecules are shown by their SMILES.

Phenylethanolamine N-methyltransferase (Homo sapiens), sequence (P11086 whole entry, looked up): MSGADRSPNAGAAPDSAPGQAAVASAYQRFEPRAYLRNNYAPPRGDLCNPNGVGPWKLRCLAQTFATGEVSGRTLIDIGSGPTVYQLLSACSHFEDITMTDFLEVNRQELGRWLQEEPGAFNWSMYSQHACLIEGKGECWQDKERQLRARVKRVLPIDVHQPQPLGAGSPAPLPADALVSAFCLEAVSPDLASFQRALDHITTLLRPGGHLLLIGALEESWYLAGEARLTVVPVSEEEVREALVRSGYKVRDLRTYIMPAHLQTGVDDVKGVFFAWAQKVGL
Nicotinamide N-methyltransferase (Homo sapiens), sequence (P40261 whole entry, looked up): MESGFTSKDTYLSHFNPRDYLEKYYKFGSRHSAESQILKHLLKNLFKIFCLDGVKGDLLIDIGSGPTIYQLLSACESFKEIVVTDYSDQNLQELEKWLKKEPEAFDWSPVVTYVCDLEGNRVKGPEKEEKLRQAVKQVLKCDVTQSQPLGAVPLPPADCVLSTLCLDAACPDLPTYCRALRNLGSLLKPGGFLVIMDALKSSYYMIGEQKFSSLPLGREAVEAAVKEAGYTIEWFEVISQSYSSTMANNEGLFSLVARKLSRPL

One assay addresses Nicotinamide N-methyltransferase (Homo sapiens) (UniProt P40261). The assay is described as follows: Confirmatory Screen for Target Class Profiling of Small Molecule Inhibitors of Methyltransferases (AID 1745852). The following applies: MTase-Glo luminescence, SAH detection, recombinant enzyme; measured here: NNMT max response; stronger effect = lower value.
As to `COC(=O)[C@@H](N)Cc1ccc(O)c(O)c1`, the activity stood at 4.06%.

Consider `COc1cc(C(=O)OCCCN2CCCN(CCCOC(=O)c3cc(OC)c(OC)c(OC)c3)CC2)cc(OC)c1OC`, for which the activity is -4.53%.

Turning to `CN(C)[C@@H]1C(=O)C(C(N)=O)=C(O)[C@@]2(O)C(=O)C3=C(O)c4c(O)ccc(Cl)c4[C@@H](O)[C@H]3C[C@@H]12`, the activity was -3.56%.

`CCc1cccc(N(C)C(N)=Nc2cccc3ccccc23)c1`: the activity was -4.43%.

A further assay has as its target Phenylethanolamine N-methyltransferase (Homo sapiens) (UniProt P11086). Described as above. The following applies: MTase-Glo luminescence, SAH detection, recombinant enzyme; measured here: PNMT max response; stronger effect = lower value.
Turning to `COC(=O)[C@@H](N)Cc1ccc(O)c(O)c1`, the activity was determined as 5.34%.

For the compound `COc1cc(C(=O)OCCCN2CCCN(CCCOC(=O)c3cc(OC)c(OC)c(OC)c3)CC2)cc(OC)c1OC`, the activity came to 1.01%.

On to `CN(C)[C@@H]1C(=O)C(C(N)=O)=C(O)[C@@]2(O)C(=O)C3=C(O)c4c(O)ccc(Cl)c4[C@@H](O)[C@H]3C[C@@H]12`, for which the activity came out at 2.12%.

Consider `CCc1cccc(N(C)C(N)=Nc2cccc3ccccc23)c1`, for which the activity came out at 1.17%.

Source of the values: PubChem BioAssay (NCATS).
